Screen size: about 310,000 compounds; about 410 (0.13%) were called active. Inconclusive results (about 2%) are left out. These entries were drawn from the full list. Potency and affinity values are given separately. Values without a mark were called inactive. No rule for the calls is given here.

CPE inhibition data for 93 compounds are collected here from PubChem BioAssay AID2391 (Southern Research Specialized Biocontainment Screening …, 2010).

This test can be described thus: RSV antiviral activity via CPE protection, HEp-2 cells, primary 10 µM value included (AID 2391). The conditions noted are these: RSV-induced CPE inhibition, at 10 µM, stronger effect = higher value.
Turning to `CCN(CC)C1=N/C(=C\c2ccco2)C(=O)N1c1ccccc1`, the CPE inhibition is 2.62%.
Consider `CCSC1=N/C(=C\c2ccccc2)C(=O)N1c1ccc(OC)cc1`, for which the CPE inhibition is 2.7%.
The result for `CN(C(=O)CCCN1C(=O)c2ccccc2C1=O)C1CCCCC1` reads 2.46%; that for `COc1ccc(CNC(=O)Nc2cc(C)ccc2C)cc1`, 2.36%; that for `O=C1CCC([N+](=O)[O-])C(c2ccc(Cl)c([N+](=O)[O-])c2)N1` (stereo not drawn), -2.01%.
Next, `O=C1CCSc2ccc(Cl)cc2N1Cc1ccc(Cl)cc1`: 45.3%.
Consider `O=C1CCSc2ccc(Cl)cc2N1Cc1ccccc1`, for which the CPE inhibition is 1.94%.
The result for `Cc1ccc(S(=O)(=O)CCC(=O)Nc2sccc2C#N)cc1` reads 0.59%.
The result for `COC(=O)Cc1ccc(NC(=S)N2CCN(c3ccc(OC)cc3)CC2)cc1` reads 13.6%.
`COc1ccc2nc(NC(=O)c3ccccc3C(=O)O)sc2c1`: the CPE inhibition was 1.92%.
Next, `COc1ccc2nc(NC(=O)c3ccccc3F)sc2c1`: 3.79%; `Cc1ccc(S(=O)(=O)N2[C@@H](c3ccc(F)cc3)C(C(=O)O)=CC[C@H]2c2cccc(Cl)c2)cc1`: 1.86%.
With `CCc1cc(S(=O)(=O)N2CCN(C(=O)c3ccco3)CC2)ccc1OC`, the CPE inhibition is 3.94%.
Next, `C=CCN(Cc1nc(-c2cc(OC)ccc2OC)oc1C)C1CCS(=O)(=O)C1` (stereo not drawn): -0.75%.
On to `Fc1ccccc1C1c2[nH]c3ccccc3c2CCN1Cc1cccn1-c1ncccn1` (stereo not drawn), for which the CPE inhibition was 16.6%.
The result for `CCOc1ccc(C2c3[nH]c4ccccc4c3CCN2Cc2cccn2-c2ncccn2)cc1` (stereo not drawn) reads 43.1%.
The result for `CC(C)(C)c1ccc(-c2nc(C#N)c(NCc3cccnc3)o2)cc1` reads 0.34%; that for `COc1ccc(C(C)(C)C)cc1NC(=O)c1ccc[n+]([O-])c1`, 0.85%; that for `O=C(NCc1ccccc1)c1ccc[n+]([O-])c1`, 0.02%.
Turning to `CC(=O)C1=C(O)C(=O)N(c2nccs2)C1c1ccc(F)cc1` (stereo not drawn), the CPE inhibition is 1.72%.
As for `O=c1/c(=C\c2ccc(F)cc2)sc2n1CCCN=2`, the CPE inhibition is 0.07%.
Next, `Cc1cccnc1Nc1nc(-c2ccc(F)cc2)cs1`: 14.5%; `CCCCN(CC)C(=O)c1cc2cc3ccc(OC)cc3nc2o1`: 20.6%; `COc1ccc2cc3cc(C(=O)N4CCCC(C)C4)oc3nc2c1` (stereo not drawn): -0.12%.
Regarding `CCCCN(C)C(=O)c1cc2cc3ccc(OC)cc3nc2o1`, the CPE inhibition is 12.1%.
The result for `Cc1ccc2cc3cc(C(=O)NC4CCCCC4)oc3nc2c1` reads 4.34%.
The result for `Cc1ccc2cc3cc(C(=O)N4CCCCCC4)oc3nc2c1` reads 58.9%; that for `COc1ccc2cc3cc(C(=O)N4CCCCCC4)oc3nc2c1`, 5.67%; that for `COc1ccc(/C=N/N=C2/NC(=O)C(CC(=O)O)S2)cc1OCc1ccc(Cl)cc1Cl` (stereo not drawn), 1.42%.
The result for `CCOc1cc(/C=N/N=C2/NC(=O)C(CC(=O)O)S2)ccc1OCc1ccc(Cl)cc1` (stereo not drawn) reads 2%; that for `CC(C)NC(=O)CCNC(=O)c1ccc(F)cc1`, 0.45%; that for `CCCCCCC(C)n1[nH]c(=O)c2c(C)cc(C)nc21` (stereo not drawn), 6.56%.
Regarding `O=C(Nc1ncccn1)c1cc(-c2cccc(Br)c2)nc2ccccc12`, the CPE inhibition was 10.3%.
Next, `COCCCNC(=O)c1cc(-c2cccnc2)nc2ccccc12`: 1.57%; `COCCNC(=O)COC(=O)c1cc(-c2ccc(OC)cc2)nc2ccccc12`: 2.44%.
Consider `O=C(NC1=NCCS1)c1cc(-c2ccc(F)cc2)nc2ccccc12`, for which the CPE inhibition was 8.35%.
Next, `COc1cccc(-c2cc(C(=O)Nc3ccncc3)c3ccccc3n2)c1`: 18.1%.
Turning to `O=C(NC1=NCCS1)c1cc(-c2cccnc2)nc2ccccc12`, the CPE inhibition is 3.02%.
Next, `Cc1ccc2nc(SCc3cn4cccnc4n3)[nH]c2c1`: 0.92%.
Next, `CC(C(=O)Nc1cccc([N+](=O)[O-])c1)n1nnc2ccccc21` (stereo not drawn): -0.02%; `CCC1Sc2ccc(S(=O)(=O)CCC(=O)Nc3c(Cl)cc(OC)cc3OC)cc2NC1=O` (stereo not drawn): 12.2%.
Next, `Cc1ccc(N2CCN(C(=O)NC3CCCCC3)CC2C)cc1` (stereo not drawn): 3.66%; `COc1ccc(NC(=O)NCCCN2CCN(c3ccccc3F)CC2)cc1`: -2.01%.
On to `CCOc1ccc(C(=O)CN2C(=O)NC3(CCCCCC3)C2=O)cc1`, for which the CPE inhibition is 1.63%.
On to `COc1cc2c(cc1OC)C(C)N(C(=O)/C=C/c1cc(OC)c(OC)c(OC)c1)CC2` (stereo not drawn), for which the CPE inhibition was 1.08%.
The result for `COc1cc2c(cc1OC)C(C)N(C(C)=O)CC2` (stereo not drawn) reads -1.08%; that for `COc1cc2c(cc1OC)C(C)N(C(=O)c1ccc(Br)o1)CC2` (stereo not drawn), 4.76%.
The result for `COc1cc2c(cc1OC)C(C)N(C(=O)c1ccc(C)o1)CC2` (stereo not drawn) reads 3.08%; that for `Cc1ccc(NC(=O)c2c(F)cccc2Cl)cc1S(=O)(=O)N1CCOCC1`, 2.31%; that for `CCOc1ccc(NC(=O)CC2C(=O)N(c3ccccc3)C(=S)N2Cc2ccccn2)cc1` (stereo not drawn), 7.95%.
Take `COc1ccc(N2C(=O)C(CC(=O)Nc3ccccc3)N(Cc3ccccn3)C2=S)cc1` (stereo not drawn): the CPE inhibition is 4.08%.
The result for `CCOc1ccc(NC(=O)CC2C(=O)N(c3ccccc3)C(=O)N2Cc2ccccn2)cc1` (stereo not drawn) reads 3.73%.
With `CCOc1ccc(NC(=O)CC2C(=O)N(c3ccc(OC)cc3)C(=S)N2Cc2ccccn2)cc1` (stereo not drawn), the CPE inhibition was -1.46%.
As to `CCCCCc1cc(=O)oc2c(C(CCN3CCCCC3)c3ccc(OC)cc3)c(OC)cc(OC)c12` (stereo not drawn), the CPE inhibition was -3.75%.
Next, `C[C@@]12C(=O)N(c3ccc(F)cc3)C(=O)N1[C@@H]1c3ccccc3OC[C@@H]1[C@H]2c1ccccc1`: 6.7%; `COc1cccc2c1c(NC(=O)Nc1ccc(F)cc1F)nn2C`: 1.98%.
Next, `COc1cccc2c1c(NC(=O)c1cc(C)on1)nn2C`: 2.09%; `CC(=O)Nc1ccc(NC(=O)C2CCC(N3C(=O)C4C5C=CC(C6CC56)C4C3=O)CC2)cc1` (stereo not drawn): 1.77%; `CC(C(=O)N1CCCC1)N1CCN(S(=O)(=O)c2ccc(C(C)(C)C)cc2)CC1` (stereo not drawn): 0.2%.
On to `Cc1c(NC(=O)CSCc2ccccc2)cccc1C(=O)O`, for which the CPE inhibition is -0.3%.
The result for `Cc1ccc(CSCC(=O)Nc2ccccc2F)cc1` reads 0.6%; that for `O=C(CSc1nc2ccccc2s1)N/N=C/c1ccco1`, 0.58%; that for `Cn1cccc1Cc1nnc(SCC(=O)Nc2ccc3c(c2)OCCO3)n1-c1ccc(F)cc1`, 0.23%.
Next, `Cc1ccc(C(=O)N[C@H](C(=O)OCC(=O)Nc2cccc(S(N)(=O)=O)c2)C(C)C)cc1`: -0.34%; `O=C(NC1CCCCC1)c1ccc(N2CCCC2=O)cc1`: 2.08%.
The result for `Cn1ncc(Br)c1C(=O)N1CCOCC1` reads 3.84%; that for `O=C(NCCOc1ccccc1Cl)C(=O)NCCOc1ccccc1Cl`, 3.63%.
As to `CC1CCN(C(=O)COc2ccccc2F)CC1`, the CPE inhibition is 4.04%.
Take `COC(=O)c1cc(S(=O)(=O)N2CCC(C)CC2)ccc1F`: the CPE inhibition is 0.31%.
Next, `O=C(CNC(=O)c1ccccc1F)NCCOc1ccccc1Cl`: 0.24%; `CCN1C(=O)[C@H]2[C@@H](c3ccc(C)cc3)N3C(=O)N(c4cccc(Cl)c4)C(=O)[C@@]3(CC(C)C)[C@H]2C1=O`: 3.11%; `N#Cc1ccc(CSc2nnc(-c3cccnc3)n2-c2ccccc2)cc1`: 0.49%.
The result for `Cc1ccc2c(C)c(C(=O)N3CCN(c4cnccn4)CC3)oc2c1C` reads 16.7%; that for `Cc1ccc2c(C)c(C(=O)N3CCN(Cc4ccccn4)CC3)oc2c1C`, 1.72%.
Next, `CC(C)N(CCO)Cc1nc(C(c2ccccc2)c2ccccc2)no1`: -0.29%; `Cc1c(C(=O)NCC2CCCO2)oc2ccc(Br)cc12` (stereo not drawn): 3.18%; `O=C(NCc1ccccc1)c1ccc(NC(=O)C2CCCO2)cc1` (stereo not drawn): 0.29%.
Regarding `O=C1CN(C(=O)CSc2nc3ccccc3c(=O)n2Cc2ccc(F)cc2)c2ccccc2N1`, the CPE inhibition is 16.3%.
The result for `Cc1ccc(-n2c(SCC(=O)N3CC(=O)Nc4ccccc43)nc3ccccc3c2=O)cc1` reads 3.64%; that for `O=C(COC(=O)CNC(=O)c1ccc(Cl)cc1)NC1CCCCCC1`, -0.18%.
Next, `CCOCCCNC(=O)C1CCCN1C(=O)NC1CCCCC1` (stereo not drawn): 1.83%; `CCOC(=O)N/N=C(\C)c1cccs1`: -0.75%.
The result for `Nc1ccc(-c2nc3ccccc3o2)cc1` reads 2.51%; that for `Nc1ccc(-c2nc3ccccc3[nH]2)cc1`, -0.76%; that for `Cc1ccc(S(=O)(=O)Nc2ccc3nc(-c4cccn4C)[nH]c3c2)cc1`, 2.21%.
For the compound `O=C(Nc1ccc(S(=O)(=O)Nc2nccs2)cc1)C1CCCCC1`, the CPE inhibition was 1.14%.
For `O=C(NC(=S)Nc1ccc(S(=O)(=O)Nc2nccs2)cc1)C1CC1`, the CPE inhibition is -0.1%.
Next, `O=C(c1cccc(N2C(=O)C3C4C=CC(C4)C3C2=O)c1)N1CCN(c2ccccc2)CC1` (stereo not drawn): 3.62%; `O=C(c1cccc(N2C(=O)C3C4C=CC(C4)C3C2=O)c1)N1CCN(c2ccccc2F)CC1` (stereo not drawn): 1.69%; `Cc1ccc(S(=O)(=O)NCCC(=O)NCC(c2ccc(F)cc2)N2CCOCC2)cc1` (stereo not drawn): -0.75%.
Next, `COc1ccc(CNC(=S)Nc2cccc(OC)c2)cc1`: 0.93%.
On to `CCOc1cc(S(=O)(=O)N(CC)CC)ccc1Br`, for which the CPE inhibition is 0.38%.
Next, `COc1ccccc1CNC(=O)CN(C)S(=O)(=O)c1ccc(Br)s1`: 3.3%.
